Reference: PubChem BioAssay AID2314 (National Center for Advancing Translational Sciences (NCATS), 2010)
Several values for one entry are separate records, joined by “and”; a condition that tells them apart may be missing. Equal values may be shown once. Among all 300,000 compounds or so, about 37,000 (12%) were called active. Cut-off read from the data, not from the text of the source: active = max response mostly above about 13% (no sharp cut-off); inactive = mostly below about 14%. For the sample, actives were picked, then their nearest neighbours and some compounds at random.

Assay: Cycloheximide Counterscreen for Small Molecule Inhibitors of Shiga Toxin; note: read at 38.3 µM for the half of the compounds with a filed dose; 0% is about no effect
Details: cell reporter, cycloheximide protein synthesis inhibition counterscreen; active compounds read high
With `Cc1ccc(C(=O)Nc2sc(Cc3ccc4c(c3)OCO4)c(C)c2C(N)=O)cc1` the max response was -4.2% (inactive).
In the case of `CCOc1ccc(OCC)c(NC(=O)CSc2nnc(Cn3cnc4ccccc43)n2C)c1`, the max response is reported as -0.798% (inactive).
With `COc1c(O)cc2oc(-c3ccc(O)c(O)c3)cc(=O)c2c1O` the max response was 43% (active) and 45.2% (active).
For `Cc1csc(NC(=O)CSc2nnc(-c3cccnc3)o2)n1`, the max response was -7.35% (inactive).
In the case of `Cc1cc(C)c(C(=O)CSc2nc(C)cc(=O)[nH]2)c(C)c1`, the max response is reported as 6.02% (inactive).
With `Cc1nc2c(c(=O)n1Cc1ccco1)c1nc3ccccc3nc1n2Cc1ccccc1` the max response was -2.66% (inactive).
For `O=C(NCc1ccccc1)C1=C[C@@H](C2CCCCC2)C[C@@H](OCc2ccc(CO)cc2)O1`, the max response was -2.03% (inactive).
With `CC(=O)N1c2ccc(S(=O)(=O)N3CCC(C(=O)N4CCN(c5ccccc5)CC4)CC3)cc2CC1C` (centres undefined) the max response was -2.01% (inactive).
For `Cc1ccc(Cl)cc1NC(=O)c1ccccn1`, the max response was 19.9% (active).
With `COc1ccc2cc(C(=O)C3CCCN(C(=O)c4sc(C)nc4C)C3)ccc2c1` (centres undefined) the max response was 15.7% (inactive).
With `CC(C)c1ccc(NC(=O)C2CCCN(S(=O)(=O)c3cccnc3)C2)cc1` (centres undefined) the max response was 5.83% (inactive).
For `COc1ccc(-n2nnnc2SCC(=O)c2ccc(OC)c(OC)c2)cc1`, the max response was -0.506% (inactive).
In the case of `NC(=O)C1CCN(C(=O)CC2C(=O)NCCN2Cc2cccc(Oc3ccccc3)c2)CC1` (centres undefined), the max response is reported as -2.74% (inactive).
With `Cc1c(CN2CCC(CO)(CCOc3ccccc3)CC2)[nH]c2ccc(Cl)cc12` the max response was -1.37% (inactive).
For `Cn1c(Cc2cccc3ccccc23)nnc1SCC(=O)N1CCN(c2cccc(Cl)c2)CC1`, the max response was -3.1% (inactive).
For `Cc1ccccc1NC(=O)c1cc(S(=O)(=O)N2CCOCC2)cs1`, the max response was 1.05% (inactive).
In the case of `COc1ccc(-c2c(C)cc3oc(=O)cc(-c4ccccc4)c3c2C)cc1C=O`, the max response is reported as 19.9% (inactive).
For `CC1CCN(C(=O)/C(=C\c2ccccc2)NC(=O)c2ccccc2)CC1`, the max response was -1.41% (inactive).
In the case of `CCc1c(C)nc2cc(-c3cccs3)[nH]n2c1=O`, the max response is reported as 29.6% (active).
With `OC(c1nc2ccccc2[nH]1)C(O)C(O)C(O)c1nc2ccccc2[nH]1` (centres undefined) the max response was -2.45% (inactive).
With `CC(C)CCn1cnc2c1c(=O)n(CC(=O)NC(N)=O)c(=O)n2Cc1ccccc1` the max response was -9.03% (inactive).
For `Cc1ccc(S(=O)(=O)Nc2nc(N)n(-c3ccccc3)n2)cc1`, the max response was -2.82% (inactive).
With `CN(C(=O)COc1ccccc1)c1nnc(-c2ccncc2)s1` the max response was -3.07% (inactive).
With `CNc1ccc(NC(C)=O)cc1[N+](=O)[O-]` the max response was -1.59% (inactive).
In the case of `Cc1nc2ccccc2nc(C)c1=NOCc1ccc(Cl)cc1Cl`, the max response is reported as 39.1% (active).
With `CCOC(=O)C1(Cc2ccccc2C)CCCN(C(=O)c2ccc(COC)o2)C1` (centres undefined) the max response was 35.6% (active).
In the case of `C=CCn1c(=NC(=O)c2cccs2)sc2cc(NC(C)=O)ccc21`, the max response is reported as 16.5% (active).
In the case of `COC(=O)C1=C(C(=O)c2ccc(C)cc2)C(c2ccccc2)n2nnnc2N1` (centres undefined), the max response is reported as 2.04% (inactive).
In the case of `CC(CC(=O)O)C(=O)c1ccc(Cl)c([N+](=O)[O-])c1` (centres undefined), the max response is reported as -0.656% (inactive).
For `CCOc1cccc(-c2nnc(SCC(=O)NC3CC3)n2C)c1`, the max response was 5.85% (inactive).
With `CCCOc1ccc(NC(=O)C2OC3OC(C)(C)OC3C3OC(C)(C)OC23)cc1` (centres undefined) the max response was 10.8% (inactive).
In the case of `CCOC(=O)c1cc(OC(=O)c2ccccc2Cl)n(-c2ccccc2)n1`, the max response is reported as 28.5% (inactive).
With `CN(CC1CCCN(CCc2cccc(C(F)(F)F)c2)C1)C(=O)c1ccc2nc[nH]c2c1` (centres undefined) the max response was 7.92% (inactive).
For `O=C(OCc1ccc([N+](=O)[O-])cc1)C1CC(=O)N(Cc2ccccc2Cl)C1` (centres undefined), the max response was 5.26% (inactive).
For `CCOc1ccc(NS(=O)(=O)c2cc(C)c(C)cc2C)cc1`, the max response was 0.868% (inactive).
With `CC(C)OCCCNC(=S)N1CCC(C(=O)c2ccc3c(c2)OCCO3)CC1` the max response was -2.67% (inactive).
With `Cc1ccc(/C([O-])=C(/C(=S)NCc2ccco2)[n+]2ccccc2)cc1[N+](=O)[O-]` the max response was -1.29% (inactive).
With `CCCc1nnc(NC(=O)CCC(=O)N2CCN(S(=O)(=O)c3ccc(OC)cc3)CC2)s1` the max response was -3.02% (inactive).
With `CC(=O)Nc1ccc(Oc2ccc3c(c2)C(=O)NC3=O)cc1` the max response was -1.54% (inactive).
For `CCc1ccc(-c2cc3c(=O)n(CC(=O)NCCCN4CCN(Cc5ccccc5)CC4)nc(C)n3n2)cc1`, the max response was -1.84% (inactive).
In the case of `CCOc1ccccc1Nc1nnc(SCc2ccc(C(=O)OC)o2)s1`, the max response is reported as -4.31% (inactive).
For `Clc1ccccc1-c1cc(COc2ccc3ccccc3c2)no1`, the max response was 6.98% (inactive).
With `CCN(C(=O)Cc1c(C(=O)O)n(CC)c2ccccc12)c1ccccc1C` the max response was -1.37% (inactive).
In the case of `COc1ccc(-c2csc(-c3cccs3)n2)cc1OC`, the max response is reported as 59.6% (active).
In the case of `COc1ccc(S(=O)(=O)N2CCN(C(=S)NCC3CCCO3)CC2)cc1OC` (centres undefined), the max response is reported as -1.28% (inactive).
In the case of `Cc1scc(C(=O)NNC(=S)NCc2ccccc2)c1C`, the max response is reported as -0.644% (inactive).
With `O=C(Nc1cccc2ccccc12)N1CCN(Cc2ccc3c(c2)OCO3)CC1` the max response was -0.788% (inactive).
In the case of `O=c1oc2cc(O)ccc2cc1-c1ccc(F)cc1`, the max response is reported as 43.3% (active).
In the case of `CC(NC(=O)c1cc(-c2ccccc2)on1)c1ccccc1` (centres undefined), the max response is reported as 3.69% (inactive).
With `O=S(=O)(c1ccc(Cl)cc1)c1nc(-c2ccccc2F)oc1NCCN1CCOCC1` the max response was 0.972% (inactive).
In the case of `CCCCn1nc(C(=O)N2CCc3ccccc32)c2ccccc2c1=O`, the max response is reported as 1.07% (inactive).
For `COCC1CCCN(Cc2cn[nH]c2-c2cc3ccccc3o2)C1` (centres undefined), the max response was 7.39% (inactive).
With `Cc1ccc(SCC(CC(C)C)N2CCN(CCc3ccccc3)CCC2=O)cc1` (centres undefined) the max response was 40% (active).
For `CC(=O)C1=C(C)NC(=O)NC1c1ccc2c(c1)OCO2` (centres undefined), the max response was 0.903% (inactive).
For `O=C(COc1cccc(Cl)c1)NCc1ccccc1`, the max response was 7.99% (inactive).
With `NNC(=O)CNC(c1ccccc1)c1cc(Cl)ccc1NC(=O)c1ccccc1` (centres undefined) the max response was -3.14% (inactive).
For `Cc1cccc(C(=O)Nc2ccccc2N2CCN(c3ccc(F)cc3)CC2)c1`, the max response was -0.148% (inactive).
In the case of `CCOc1cc(-c2noc(CCCC(=O)NC3CCCCC3)n2)ccc1OC`, the max response is reported as -3.29% (inactive).
With `Cc1nc([N+](=O)[O-])nn1C12CC3CC(CC(Br)(C3)C1)C2` the max response was 15.4% (inactive).
With `Cc1[nH]c2ccccc2c1C(=O)CN1CC(C)CC(C)C1` (centres undefined) the max response was -1.83% (inactive).
With `CC(=O)N1Cc2ccccc2CC1C(=O)O` (centres undefined) the max response was -1.38% (inactive).
With `CC(C)c1ccc(OCC(=O)N2CCN(C)CC2)c(Br)c1` the max response was 11.3% (active).
For `COc1cc(CNC2CCCC2)c(Br)cc1OCc1ccccc1`, the max response was 7.1% (inactive).
In the case of `CCOc1ccc(C2NC(=S)NC3=C2CCc2ccccc23)cc1` (centres undefined), the max response is reported as 54.2% (active).
With `N#C/C(C(=S)Nc1ccccc1)=C1/NN=C(N2CCOCC2)N1c1ccccc1` the max response was 0.28% (inactive).
For `O=C(N/N=C/c1ccc(Cl)cc1)c1nc2ccc([N+](=O)[O-])cc2c(=O)[nH]1`, the max response was -1.53% (inactive).
With `Cn1ncc2c(N3CCCCC3)nc(NCCCO)nc21` the max response was -5.17% (inactive).
For `COc1ccc(N2C(=O)C(CC(=O)Nc3ccc(F)cc3)N(CCc3cccs3)C2=O)cc1` (centres undefined), the max response was 8.62% (inactive).
In the case of `O=C(NCc1cccs1)C1CCN(S(=O)(=O)c2ccc(Cl)cc2)CC1`, the max response is reported as 8.38% (inactive).
In the case of `CCOC(=O)N1CCN(CCC(=O)Nc2ccccc2)CC1`, the max response is reported as -2.64% (inactive).
For `COc1cccc(C(=O)Nc2ccc(N3CCCC3)cc2)c1`, the max response was 30.8% (active).
With `COc1ccc(CNC(=O)C(C)NCc2ccccc2Cl)cc1` (centres undefined) the max response was -2.73% (inactive).
In the case of `Cc1nn(-c2ccccc2)c2c1c(C)c(CCC(=O)NCC1CCCO1)c(=O)n2C` (centres undefined), the max response is reported as -2.56% (inactive).
For `COc1ccc(N2CC(C(=O)NCCS(=O)(=O)N3CCN(c4ccccc4)CC3)CC2=O)cc1` (centres undefined), the max response was 5.23% (inactive).
For `CCCc1ccc(-c2c(C)sc(NC(=O)c3ccnn3C)c2C#N)cc1`, the max response was -3.68% (inactive).
With `COC(=O)CSc1nnc(NC(=O)CCc2ccccc2)s1` the max response was 14% (inactive).
For `CCOc1ccc(-n2c(N)c(C(=O)NCC3CCCO3)sc2=S)cc1` (centres undefined), the max response was -1.47% (inactive).
With `O=C(Nc1cc2ccccc2oc1=O)C1CCCCC1` the max response was 34.2% (active).
In the case of `Cc1ccc(-n2ncc(C(=O)NC3CC3)c2C2CCN(C(=O)OC(C)(C)C)CC2)c(C)c1`, the max response is reported as 5.17% (inactive).
In the case of `CCCC(C)C(=O)NCc1ccncc1` (centres undefined), the max response is reported as -3.47% (inactive).
For `CNc1nc(Nc2ccc(C)c(Cl)c2)nc(N)c1[N+](=O)[O-]`, the max response was 32.5% (active).
In the case of `COC1=C/C(=C/c2c(N)n3nc(CC(=O)N4CCOCC4)sc3nc2=O)C=CC1=O`, the max response is reported as 21.2% (inactive).
For `Cc1cccc(CCNS(=O)(=O)c2ccc3c(c2)NC(=O)CO3)c1`, the max response was -8.72% (inactive).
In the case of `Cc1cc(C(=O)CSc2nc(N)cc(=O)[nH]2)c(C)n1Cc1ccco1`, the max response is reported as -1.02% (inactive).
With `CCCCSc1nc2ccccc2[nH]1` the max response was 30.4% (active).
In the case of `O=C(Cc1ccc2c(c1)CCCC2)Nc1ccccc1Cl`, the max response is reported as 15.4% (active).
With `COc1cccc2c(C)c(C(=O)O)[nH]c12` the max response was 33.1% (active).
In the case of `Cc1ccccc1NC(=O)C1CCN(C(=O)NC2CCCCC2)CC1`, the max response is reported as -2.51% (inactive).
With `O=C(N/N=C/c1ccccc1O)/C(=C/c1ccccc1)CCO` the max response was 16.6% (active).
With `CCn1c(CNC(=O)c2cc(OC)c(OC)c(OC)c2)cc2cc(C)ccc21` the max response was -0.507% (inactive).
With `O=C(NCCN1CCOCC1)c1ccc2c(c1)ncn2C1CCCC1` the max response was 1.03% (inactive).
With `CCCC(=O)Nc1nnc(-c2ccccc2)o1` the max response was -3.55% (inactive).
For `CCOc1cc(CN2CCN(C(=O)CC(C)C)CC2)ccc1OC`, the max response was -2.09% (inactive).
With `COc1ccc(CCN(C(=O)COc2ccccc2)c2nc(-c3ccccc3)cs2)cc1OC` the max response was 5.03% (inactive).
